According to PubChem BioAssay (NCATS):
Records with an inconclusive call do not appear. Active and inactive are the calls of the source. Calls follow the shape of the dose curve; as a rule, active = well fitted curve in the direction sought with a large enough effect; inconclusive = small, poorly fitted or top-dose-only effect, or another doubt; inactive = no such curve, though single readings can be large; an effect the other way counts as inactive or inconclusive.

Key:
[1] = U-118MG Cancer Cell Toxicity qHTS against the NCATS CANVASS Library (AID 1347351); also: series mostly up to about 38 µM
Description: Natural products and their derivatives continue to be wellsprings of nascent therapeutic potential. However, many laboratories have limited resources for biological evaluation, leaving their previously isolated or synthesized compounds largely or completely untested. To address this issue, the Canvass library of natural products was assembled (https://tripod.nih.gov/canvass), in collaboration with academic and industry researchers, for quantitative high-throughput screening (qHTS) across a diverse set of cell-based and biochemical assays. The pure (>85% purity by liquid chromatography/mass spectrometry [LC/MS]) Canvass library of 346 natural products were submitted by 45 academic laboratories and companies around the world. […] The library was formatted into 1536-well plates and evaluated in 50 qHTS (in an 11-pnt concentration series) bioassays with broad scope of disease-relevant mechanisms. The resulting data set from 50 different assays was then systematically analyzed to identify overall trends and specific natural products with interesting biological activities. […]
Cancer Cell Toxicity protocol for cell lines COV-362, OV-KATE, OV-SAHO, UWB1.289, UWB1.289-WTBRCA1, HEK-293, HPAF-II, Panc-1005, SW1088, or U-118MG. […] Luminescence signal was acquired via the ViewLux plate reader (PerkinElmer) using a clear filter, 2 second exposure and 2x binning settings.

[2] = COV-362 Cancer Cell Toxicity qHTS against the NCATS CANVASS Library (AID 1347352); also: series mostly up to about 38 µM
Summary of the method: (§1)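 First, 1000 cells go into each well and rest for 4 hours. Next, an 11-point dilution range is pinned in. Plates then incubate 72 hours before CellTiter-Glo addition and luminescence reading.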

[3] = A2780 Cisplatin Sensitive Ovarian Cancer Cell Toxicity qHTS against the NCATS CANVASS Library (AID 1347353); details: outcome: dose series up to 46.1 µM; also: nearly all actives have a fitted effect of over 60% in size
Description: Natural products and their derivatives continue to be wellsprings of nascent therapeutic potential. However, many laboratories have limited resources for biological evaluation, leaving their previously isolated or synthesized compounds largely or completely untested. To address this issue, the Canvass library of natural products was assembled (https://tripod.nih.gov/canvass), in collaboration with academic and industry researchers, for quantitative high-throughput screening (qHTS) across a diverse set of cell-based and biochemical assays. The pure (>85% purity by liquid chromatography/mass spectrometry [LC/MS]) Canvass library of 346 natural products were submitted by 45 academic laboratories and companies around the world. We collected pure natural products to circumvent deconvolution and structure elucidation due to time and resource limitations. The library was formatted into 1536-well plates and evaluated in 50 qHTS (in an 11-pnt concentration series) bioassays with broad scope of disease-relevant mechanisms. The resulting data set from 50 different assays was then systematically analyzed to identify overall trends and specific natural products with interesting biological activities. […]
Cancer Cell Toxicity protocol 1. […] Luminescence signal was acquired via the ViewLux plate reader (PerkinElmer) using a clear filter, 2 second exposure and 2x binning settings.

[4] = UWB1.289-WTBRCA1 Cancer Cell Toxicity qHTS against the NCATS CANVASS Library (AID 1347354)
Summary of the method: as §1

[5] = HEK-293 Cancer Cell Toxicity qHTS against the NCATS CANVASS Library (AID 1347355); details: outcome: dose series up to 46.1 µM; also: series mostly up to about 46 µM; nearly all actives have a fitted effect of over 65% in size
Summary of the method: as §1

[6] = HPAF-II 24hr Apoptosis Induction qHTS against the NCATS CANVASS Library (AID 1347356)
Description: Natural products and their derivatives continue to be wellsprings of nascent therapeutic potential. However, many laboratories have limited resources for biological evaluation, leaving their previously isolated or synthesized compounds largely or completely untested. To address this issue, the Canvass library of natural products was assembled (https://tripod.nih.gov/canvass), in collaboration with academic and industry researchers, for quantitative high-throughput screening (qHTS) across a diverse set of cell-based and biochemical assays. The pure (>85% purity by liquid chromatography/mass spectrometry [LC/MS]) Canvass library of 346 natural products were submitted by 45 academic laboratories and companies around the world. […] The library was formatted into 1536-well plates and evaluated in 50 qHTS (in an 11-pnt concentration series) bioassays with broad scope of disease-relevant mechanisms. The resulting data set from 50 different assays was then systematically analyzed to identify overall trends and specific natural products with interesting biological activities. […] The luminescence is proportional to the amount of caspase activity in the assay reaction. […]
Cancer Cell Apoptosis Assay 1. […] Luminescence signal was acquired via the ViewLux plate reader (PerkinElmer) using a clear filter, 20 second exposure and 2x binning settings.

[7] = HEK293 18hr Apoptosis Induction qHTS against the NCATS CANVASS Library (AID 1347357)
Summary of the method: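 Luminescent caspase-3/7 signal is measured in HEK293 cells exposed for 18 hours to an 11-point concentration series; doxorubicin serves as the plate control.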

[8] = HPAF-II 12hr Apoptosis Induction qHTS against the NCATS CANVASS Library (AID 1347358)
Summary of the method: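 Cells plated at 500 per well are dosed with compound and incubated 12 hours at 37 degrees C. Caspase-Glo 3/7 reagent is added and, after 15 min at room temperature, luminescence proportional to caspase activity is measured.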

[9] = HEK293 24hr Apoptosis Induction qHTS against the NCATS CANVASS Library (AID 1347359)
Summary of the method: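 Caspase-3/7 activation measured as luminescence from the DEVD-based Caspase-Glo reagent, 15 min at room temperature, following 24-hour compound treatment of HEK293 cells.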

[10] = HPAF-II 18hr Apoptosis Induction qHTS against the NCATS CANVASS Library (AID 1347360)
Summary of the method: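 Apoptosis was scored as caspase-3/7 activity in HPAF-II pancreatic cancer cells treated 18 hours with an 11-point concentration series.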

Measured: outcome

C/C=C/C=C/C(CC(=O)O)Nc1ccc(C=O)cc1 (stereo not given)
inactive: [1] | [2] | [3] | [4] | [5] | [6] | [7] | [8] | [9] | [10]

CC1=C2C(=O)O[C@@H](c3ccoc3)[C@]2(C)CCC1
inactive: [1] | [2] | [3] | [4] | [5] | [6] | [7] | [8] | [9] | [10]
